Source: PubChem BioAssay (several laboratories)
Shown are actives, neighbours in structure and some others; about 12% of the full set was active somewhere.
ROMK primary = ROMK potassium channel modulators, primary screen, cell-based, thallium flux, MLSMR library; ATP-sensitive inward rectifier potassium channel 1 (Homo sapiens), P48048; Tet-inducible ROMK, thallium flux fluorescence; actives lie on both sides; B-score at 10 µM; actives 2% (n = 130,000); AID 1918, 2009;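 active = signal ratio slope over the read window, or its plate-corrected B-score, at least 3 SD from the plate mean, either direction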;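 also: B-score of the F/F0 ratio slope over 7 to 12 s after thallium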
Cl transport mod = KCC2 cotransporter modulators, thallium flux, primary screen, cell-based, HEK293 KCC2, FluoZin-2 fluorescence, MLSMR. Solute carrier family 12 member 5 (Homo sapiens), Q9H2X9. KCC2 cells, thallium flux FluoZin-2 fluorescence. B-score of Tl+ flux slope (higher = more flux/activation; lower = inhibition) at 10 µM. actives 2.2% (n = 190,000);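 active = thallium flux slope and its plate-corrected score both differing from the plate sample mean at a set confidence after two filtering rounds, in either direction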;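 also: slope of fluorescence scaled to starting intensity during 10 to 20 s after thallium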
Target sequence (Q9H2X9 whole entry, looked up): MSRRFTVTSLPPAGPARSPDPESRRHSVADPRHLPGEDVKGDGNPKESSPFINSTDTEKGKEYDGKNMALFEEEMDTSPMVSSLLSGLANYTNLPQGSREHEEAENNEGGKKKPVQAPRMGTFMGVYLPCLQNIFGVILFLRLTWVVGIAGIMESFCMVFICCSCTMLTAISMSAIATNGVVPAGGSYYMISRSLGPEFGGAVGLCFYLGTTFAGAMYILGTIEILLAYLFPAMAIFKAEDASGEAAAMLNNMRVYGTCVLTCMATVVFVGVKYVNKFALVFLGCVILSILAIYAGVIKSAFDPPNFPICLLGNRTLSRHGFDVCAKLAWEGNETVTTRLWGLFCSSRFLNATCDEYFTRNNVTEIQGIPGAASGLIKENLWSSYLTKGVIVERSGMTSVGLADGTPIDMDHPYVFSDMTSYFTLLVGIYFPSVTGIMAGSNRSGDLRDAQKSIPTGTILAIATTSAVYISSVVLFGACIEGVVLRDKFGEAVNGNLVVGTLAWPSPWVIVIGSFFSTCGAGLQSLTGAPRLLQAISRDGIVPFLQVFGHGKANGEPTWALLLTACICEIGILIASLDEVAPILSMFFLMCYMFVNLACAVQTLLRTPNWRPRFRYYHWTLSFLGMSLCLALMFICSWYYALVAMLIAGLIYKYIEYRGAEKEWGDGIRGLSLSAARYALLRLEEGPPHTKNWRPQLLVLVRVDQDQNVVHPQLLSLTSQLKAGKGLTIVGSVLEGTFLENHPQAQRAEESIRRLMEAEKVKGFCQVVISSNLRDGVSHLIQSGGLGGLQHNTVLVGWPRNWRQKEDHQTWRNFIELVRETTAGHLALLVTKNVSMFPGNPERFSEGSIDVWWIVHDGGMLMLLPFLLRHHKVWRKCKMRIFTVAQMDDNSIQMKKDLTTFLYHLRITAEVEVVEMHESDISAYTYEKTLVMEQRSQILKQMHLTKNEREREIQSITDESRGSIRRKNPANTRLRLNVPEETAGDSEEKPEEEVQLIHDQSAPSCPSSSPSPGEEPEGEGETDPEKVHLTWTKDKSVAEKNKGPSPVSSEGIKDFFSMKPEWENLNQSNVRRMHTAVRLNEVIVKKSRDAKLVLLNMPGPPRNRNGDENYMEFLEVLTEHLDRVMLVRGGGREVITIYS
Insulin prom up = insulin promoter activators in MIN6 cells, imaging, high-content screening, mouse beta cells; MIN6 insulin promoter-GFP reporter; stronger effect = higher value; z-score at 5 µM; actives 0.3% (n = 190,000); AID 1625, 2009;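 active = z-score above 3 at 5 µM with at least 500 cells counted in the well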
Insulin prom inh = inhibitors of insulin promoter-driven GFP, primary screen, imaging, TRM-6 cells (human fetal islet line), eGFP reporter, cell count. reporter expression induced with tamoxifen. inhibition, % at 2 µM. actives 0.9% (n = 130,000);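 active = inhibition above the mean plus 3 SD, with well images judged a real hit on visual review, cut at about 60% in these data, passing the limit was not always enough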
WT yeast gro inh = growth inhibition of WT strain, primary screen, mitochondrial fusion inhibitor project, WT and mutant strains, chemical genetic. mitochondrial fusion phenotypic screen. inhibition, % at 10 µM. actives 2.1% (n = 190,000). AID 1362, 2008; in the data active = inhibition above about 58%; tested in S. cerevisiae
Lmaj promast = Leishmania major promastigote growth inhibition, primary screen | inhibition, % at 10 µM | Leishmania major promastigotes, resazurin fluorescence viability | actives 9% (n = 200,000); in the data active = inhibition above about 50%;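 also: promastigotes grown with compound for 44 hours at 28 °C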
Active calls of the source: *; ? = inconclusive; . = no result given.

SMILES	ROMK primary	Cl transport mod	Insulin prom up	Insulin prom inh	WT yeast gro inh	Lmaj promast
COc1ccc(C2C(C#N)=C(N)Oc3n[nH]c(C)c32)cc1CSc1ccccn1 (stereo not given)	0.13	-0.024	0.7	10	-7	98*
COc1cc(CNc2ccc(NC(C)=O)cc2)ccc1OCc1ccccc1C	-1.9	-3.3	0.98	-114	27	73*
CCCCN(C(=O)CNC(=O)c1ccco1)C(C(=O)NC1CCCCC1)c1ccc(OC)cc1OC (stereo not given)	-1.7	.	-1.4	.	2	22
COc1ccc(/C=C/C(=O)c2cc(F)ccc2OC(=O)c2ccccc2)cc1OC	.	0.15	.	-34	.	100*
CCCCn1nnc(NC(=S)NC(=O)c2ccc(-c3cccc(Cl)c3Cl)o2)n1	.	34*	-0.72	.	78*	-6
CCN(CCCc1ccccc1)CCCc1ccccc1	.	-0.45	.	-38	20	95*
O=C(C1=C[C@@H](c2csc3ccccc23)C[C@@H](OCc2ccc(CO)cc2)O1)N1CCOCC1	.	-0.96	-0.7	.	-3	15
Cc1ccc(Oc2nc(CN3CCOCC3)nc3sc4c(c23)CCC(C)C4)cc1C (stereo not given)	-0.002	0.066	-0.76	0	65*	97*
CCOC(=O)C1=C(C)NC(C)=C(C(=O)OCC)C1c1nc2ccccc2[nH]1	0.2	0.39	.	-47	6	3
Cc1ccc(S(=O)(=O)Nc2ccc3c(c2)nc2n3CCN(Cc3ccccc3)C2)cc1	.	1.3	0.61	0	2	99*
c1ccc(CCNc2ccnc3cc4ccccc4cc23)cc1	-1.3	-0.66	0.77	-238	63	100*
O=C(O)COc1ccc(/C=C/c2nc3ccc([N+](=O)[O-])cc3s2)cc1	.	-2.9	0.24	.	.	.
O=C(OCc1cnc(Cl)s1)c1c(F)cccc1F	0.001	.	-0.34	0	-13	-7
Cc1[nH]c2ccccc2c1CN1CCc2ccccc2C1	0.014	0.66	?	6	-3	100*
COc1cc(/C=N/N2C(=O)CSC2=S)cc(Br)c1O	0.3	-0.4	0.56	.	-2	-16
CCC(C(=O)OCC(=O)Nc1cc(Cl)cc(Cl)c1)c1ccccc1 (stereo not given)	-0.1	.	0.15	-23	79*	-7
CC(=O)Nc1ccc(C(=O)OCc2ccc(Cl)c(Cl)c2)cc1	0.74	-2.1	0.55	44	31	62*
O=C(O)CC12C[C@H]3C[C@@H](C1)CC(n1ncc(N4CCN(c5ccccc5)CC4)c(Cl)c1=O)(C3)C2	.	-0.045	-0.15	55	5	-6
CC(C)n1nnnc1-c1cccc(Cl)c1	.	0.98	0.49	48	-5	-6
CCOC(=O)c1sc(=S)n(C)c1NC(=O)c1ccc(F)cc1	-0.38	0.16	0.77	-75	8	-6
C=CCOC(=O)C1=C[C@H](c2coc3ccccc3c2=O)C[C@H](OCc2ccc(CO)cc2)O1	.	-2.2	-0.22	.	-25	16
O=[N+]([O-])c1cc(C(F)(F)F)cc([N+](=O)[O-])c1NCCCN1CCOCC1	0.69	0.34	-0.13	0	2	28
Cc1ccc(-c2nc3cc(N)ccc3o2)cc1	.	0.62	-0.09	19	17	46
Cc1ccc(C(C)C)c(OCc2nnc(SCC(=O)Nc3ncc(C)s3)n2C)c1	0.82	-0.014	-0.24	-20	-12	-7
CNC(=O)c1cc(C)c(-c2ccccc2)s1	-0.16	-1.6	-0.12	89*	-4	2
SMILES	ROMK primary	Cl transport mod	Insulin prom up	Insulin prom inh	WT yeast gro inh	Lmaj promast
Cc1ccc(S(=O)(=O)N2CCCC(C(=O)O)C2)s1 (stereo not given)	.	0.99	0.82	.	5	-6
CCOC(=O)C1=C(C)NC2=C(C(=O)CC(C)(C)C2)C1c1coc2ccccc2c1=O (stereo not given)	0.00021	-0.54	0.01	-447	-1	-1
O=C(Cc1ccccc1[N+](=O)[O-])NCc1ccc2c(c1)OCO2	-0.75	0.07	0.47	17	17	-2
CC(=O)OCC(=O)[C@H]1CC[C@H]2[C@@H]3CCC4=CC(=O)CC[C@]4(C)[C@H]3CC[C@]12C	.	-0.7	.	-10	5	100*
COc1ccc(C(c2nnnn2CC2CCCO2)N2CCN(c3ccccc3)CC2)cc1 (stereo not given)	.	-0.23	-0.07	10	11	-2
COc1cccc(C(=O)Nc2ccccc2C(=O)N2CCCC2)c1	0.06	0.29	3.3*	-14	5	-2
COC(=O)/C(C#N)=C/c1c(Oc2cc(C)cc(C)c2)nc2c(C)cccn2c1=O	0.54	0.17	-0.25	-16	3	97*
COc1ccc(C2CC(c3ccccc3)=NN2C(=O)CN2CCN(Cc3ccccc3)CC2)cc1 (stereo not given)	-0.28	0.21	-0.95	.	26	54*
COc1ccc(N2CCN(C(c3nnnn3CCc3ccccc3)C(C)C)CC2)cc1 (stereo not given)	.	-0.66	0.03	.	6	89*
O=C(NC1CCCCC1)Oc1cc2oc(=O)sc2cc1Br	-1.1	1.6	-0.3	.	.	.
Cc1cccc(C)c1NC(=O)c1ccc([N+](=O)[O-])s1	.	0.85	-0.23	.	-23	99*
C(=N\N=C\c1cccnc1)/c1cccnc1	.	0.84	0.99	-16	21	-7
CC/C(O)=C1\C(=O)CC(c2ccccc2)CC1=NC(C)C (stereo not given)	-0.42	-0.07	0.23	24	-10	59*
Cc1cccc(C)c1OC1(c2ccccc2)OC(=O)c2ccccc21 (stereo not given)	.	-0.57	0.61	19	5	98*
COc1cccc(/C=N/N2CCN(C3c4ccccc4-c4ccccc43)CC2)c1O	.	1.1	-0.42	.	.	.
COCC(=O)Nc1nc(-c2ccc([N+](=O)[O-])cc2)cs1	-1.5	-0.36	-0.18	16	1	-7
CC1CCN(CCOCCSc2ccc(Cl)cc2)CC1	.	-3.2	.	.	26	93*
O=C(NNC1CC(=O)N(c2ccc3c(c2)OCCO3)C1=O)c1ccc(Cl)cc1 (stereo not given)	-0.15	1.9	.	30	1	-7
COc1cccc(CN2CCN(Cc3ccc(O)c(OC)c3)CC2CCO)c1 (stereo not given)	1.3	0.53	0.51	-56	-2	7
CC(C)Oc1ccc(C(=O)Nc2cccc3cccnc23)cc1	0.51	-1.7	-0.14	.	59*	-7
CCN1C(=O)C(CC(=O)Nc2ccc(OC)cc2)N(CCc2ccc(OC)cc2)C1=S (stereo not given)	-1.3	0.0016	-0.99	-8	13	37
Cc1ccc(/C=N/NC(=O)C(C)Oc2ccccc2[N+](=O)[O-])s1 (stereo not given)	0.046	0.86	-0.18	-23	-1	-4
CC(O)CNCc1cccc2ccccc12 (stereo not given)	-0.68	-0.46	.	-40	18	-3
Cn1cc(CNCc2cn(C)nc2-c2ccc(C3CCCCC3)cc2)cn1	-1.7	0.4	-0.72	.	-4	94*
C=CCOc1ccccc1CNCc1cccnc1	0.11	.	-0.42	44	4	87*
